Values joined by “and” are separate entries in the source; they are usually repeats but may differ in a detail not shown here. Identical values can stand only once. Results filed as inconclusive are left out. More than one record can exist for a structure, and the calls need not agree. Active and inactive are the calls of the source. Unless noted, calls come from the whole dose curve; as a rule, active = well fitted curve in the direction sought with a large enough effect in the repeat runs; inconclusive = weak or mixed curves; inactive = no such curve, though single readings can be large; an effect the other way counts as inactive or inconclusive.

Test [1] can be described thus: qHTS assay to identify small molecule antagonists of the estrogen receptor alpha (ER-alpha) signaling pathway using the BG1 cell line in the presence of 0.1 nM 17-beta-estradiol - cell viability counter screen (AID 1259241). Note: nearly all actives have a fitted effect of over 40% in size. Put shortly: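 Cells were plated and left 24 hr, compounds in DMSO were pinned in, 17beta-estradiol was added to 0.1 nM final, and after 22 hr CellTiter-Fluor reagent was added for 30 min before fluorescence was read.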
For orientation: qHTS replaces the single test concentration by a dilution series.

Test [2] has as its target Estrogen receptor (Homo sapiens) (UniProt P03372). The test is described as follows: qHTS assay to identify small molecule antagonists of the estrogen receptor alpha (ER-alpha) signaling pathway using the BG1 cell line in the presence of 0.1 nM 17-beta-estradiol (AID 1259244). Note: nearly all actives have a fitted effect of over 50% in size. Note: potency is the fitted concentration of half-maximal effect. The essentials: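 Antagonist mode: compounds in DMSO are pinned onto VM7Luc4E2 reporter cells, 0.1 nM final 17beta-estradiol is added, and after 22 h at 37C luciferase luminescence is measured with ONE-Glo.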

Test [3] in a line: qHTS assay to identify small molecule HDAC inhibitors (AID 1259364).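 Note: wild-type HCT-116 cells with endogenous class I/II HDAC activity; top concentration of the series differs between compounds; nearly all actives have a fitted effect of over 45% in size.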 Put shortly: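 Cells (HCT-116, wild type) are seeded at 1,500 per well, incubated overnight, treated with compound in DMSO for 2 hr, then developed with HDAC-Glo I/II reagent for 30 min at room temperature.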
Test [4] is described as follows: qHTS assay to identify small molecule HDAC inhibitors - cell viability counter screen (AID 1259365). Note: series mostly up to about 92 µM; nearly all actives have a fitted effect of over 50% in size. Put shortly: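 Counter screen in wild-type HCT-116 cells: compounds dissolved in DMSO are pin-transferred onto overnight-plated cells and left 2hr at 37C. ATP-based CellTiter-Glo luminescence then measures viable cells.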
Test [5] can be described thus: qHTS assay to identify small molecule agonists of the sonic hedgehog signaling (Shh) pathway - cell viability counter screen (AID 1259366). Note: nearly all actives have a fitted effect of over 50% in size. Note: potency is the fitted concentration of half-maximal effect. The essentials: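 Cells are plated at 2,000 per well and left 4hr at 37C, 5% CO2 before compound addition. After 23hr of treatment, CellTiter-Fluor reagent is added for 1hr at 37C and fluorescence is measured.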
Test [6] can be described thus: qHTS assay to identify small molecule antagonists of the sonic hedgehog signaling (Shh) pathway - cell viability counter screen (AID 1259367). Note: nearly all actives have a fitted effect of over 55% in size. Note: potency is the fitted concentration of half-maximal effect. Put shortly: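 Viability was read by CellTiter-Fluor fluorescence in the same wells, reagent added 23 hr into compound treatment and incubated 1 hr at 37C. The 3T3 Gli1-Luc reporter cells (2,000/well) received conditioned medium after compound and ran 24 hr.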

The nature of test [7]: qHTS assay to identify small molecule agonists of the sonic hedgehog signaling (Shh) pathway (AID 1259368; calls by dose curve;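 note: NIH/3T3-derived 3T3Gli1-Luc cells carrying a stable Gli1-driven firefly luciferase reporter; series mostly up to about 92 µM; nearly all actives have a fitted effect of over 15% in size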). The essentials: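 Cells of a mouse NIH/3T3 clone stably expressing luciferase under the Gli1 transcriptional response element are exposed to test chemicals for 24 hr at 37 C. Pathway activation is detected as a rise in luminescence.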
The nature of test [8]: qHTS assay to identify small molecule antagonists of the sonic hedgehog signaling (Shh) pathway (AID 1259369; calls by dose curve; note: nearly all actives have a fitted effect of over 45% in size; note: potency is the fitted concentration of half-maximal effect). The essentials:
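Cells are plated and held 4hr at 37 C, compounds (DMSO) are pinned in, conditioned medium is added to stimulate the pathway, and after 24hr luciferase reagent is added for 30min before luminescence is read.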

Test [9] can be described thus: qHTS assay to identify small molecule agonists of the androgen receptor (AR) signaling pathway in the presence of an antagonist - cell viability counter screen (AID 1259379). Note: nearly all actives have a fitted effect of over 25% in size. Note: potency is the fitted concentration of half-maximal effect. Put shortly:
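Cytotoxicity is assessed by CellTiter-Fluor in MDA-kb2 cells carrying an MMTV-driven luciferase reporter. Cells receive 3.0uM nilutamide plus compounds at 15 concentrations and incubate 16 hr at 37C without CO2 before fluorescence reading.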

The nature of test [10]: qHTS assay to identify small molecule agonists of the estrogen receptor beta (ER-beta) signaling pathway - cell viability counter screen (AID 1259380). Note: nearly all actives have a fitted effect of over 30% in size. Note: potency is the fitted concentration of half-maximal effect. The essentials:
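Cytotoxicity is measured in parallel with the reporter screen: after 16 hr compound exposure at 37C and a 2 hr LiveBLAzer step, CellTiter-Glo is added to the same ER-beta-UAS-bla HEK293T wells and luminescence read after 30 min.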

Test [11] addresses Androgen receptor (Homo sapiens) (UniProt P10275). The test is described as follows: qHTS assay to identify small molecule agonists of the androgen receptor (AR) signaling pathway in the presence of an antagonist (AID 1259381; calls by dose curve; note: nearly all actives have a fitted effect of over 15% in size). Put shortly:
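Agonist-mode confirmation screen: human MDA-kb2 cells stably expressing luciferase under an MMTV promoter bearing AR and GR response elements, co-treated with 3.0uM nilutamide (final). Luminescence measured after 16hr compound incubation.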

The nature of test [12]: qHTS assay to identify small molecule antagonists of the estrogen receptor beta (ER-beta) signaling pathway - cell viability counter screen (AID 1259382). Note: nearly all actives have a fitted effect of over 55% in size. Note: potency is the fitted concentration of half-maximal effect. The essentials:
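Cytotoxicity counter screen multiplexed with the beta-lactamase antagonist assay: GripTite HEK293T ER-beta-bla cells were treated 16 hr with test chemicals in the presence of 1nM 17-beta-estradiol, and viability was measured by CellTiter-Glo.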

The target of test [13] is Estrogen receptor (Homo sapiens) (UniProt P03372). The test is described as follows: qHTS assay to identify small molecule agonists of the estrogen receptor alpha (ER-alpha) signaling pathway in the presence of an antagonist (AID 1259383; calls by dose curve; note: top concentration of the series differs between compounds; nearly all actives have a fitted effect of over 15% in size). Put shortly:
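Agonist-mode confirmation in the presence of the ER antagonist ICI-182,780 at 10.0nM final. Breast-derived VM7Luc4E2 reporter cells were exposed to compounds for 22hr, and ERE-driven luciferase was quantified by luminescence.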

Test [14] in a line: qHTS assay to identify small molecule agonists or antagonists of the thyroid stimulating hormone receptor (TSHR) signaling pathway - wild type cell line counter screen (AID 1259384; calls by dose curve). Put shortly:
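Counter screen in untransfected Hek293: compounds (15-point titration, triplicate) plus phosphodiesterase inhibitor Ro20-1724 added after 18 h plating; 30 min RT. Intracellular cAMP via competitive d2/cryptate immunoassay, 1 h incubation.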

The target in test [15] is Thyrotropin receptor (Homo sapiens) (UniProt P16473). Nature of the test: qHTS assay to identify small molecule antagonists of the thyroid stimulating hormone receptor (TSHR) signaling pathway (AID 1259385; calls by dose curve; note: nearly all actives have a fitted effect of over 20% in size). The essentials:
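Antagonist mode: compound-treated TSHR-expressing HEK293 cells were stimulated with 1.5 ng/mL TSH (final) in presence of Ro20-1724 for 30 min at RT. HTRF cAMP detection after 1 h; each compound tested at 15 concentrations, triplicate.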

The nature of test [16]: qHTS assay to identify small molecule antagonists of the androgen receptor (AR) signaling pathway using the MDA cell line in the presence of 0.5 nM R1881 - cell viability counter screen (AID 1259242). Note: nearly all actives have a fitted effect of over 45% in size. Note: potency is the fitted concentration of half-maximal effect. Put shortly:
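Steps: plate MDA-kb2 cells, rest 5 hr at 37C without CO2; pin in compounds in DMSO; add R1881 to 0.5 nM final; incubate 16 hr; add CellTiter-Fluor, 30 min; read fluorescence.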

The nature of test [17]: qHTS assay to identify small molecule phospholipidosis (PLD) inducers (AID 1259344; active = well fitted curve in the direction sought with a large enough effect; an effect the other way counts as inactive or inconclusive). Put shortly: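 Phospholipid accumulation was scored by imaging: fixed, Hoechst-counterstained HepG2 cells stained with LipidTOX Red after 24 h compound exposure at 37 C. Read-outs were pit count and pit intensity per well or per cell, with amiodarone and DMSO controls.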
The target in test [18] is Estrogen receptor beta (Homo sapiens) (UniProt Q92731). Nature of the test: qHTS assay to identify small molecule antagonists of the estrogen receptor beta (ER-beta) signaling pathway (AID 1259378; active = well fitted inhibition curve with a large enough effect in the signal ratio in the repeat runs, not every such curve was filed as active; the % refers to the signal ratio; note: potency is the fitted concentration of half-maximal effect). Put shortly: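 Antagonist mode: compounds added to beta-lactamase reporter HEK293T ER-beta-UAS cells stimulated with E2 (1nM final), 16 hr at 37C. LiveBLAzer B/G FRET substrate, 2 hours room temperature, fluorescence read-out.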

For test [19] the target is unchanged. Nature of the test: qHTS assay to identify small molecule agonists of the estrogen receptor beta (ER-beta) signaling pathway (AID 1259377; active = well fitted activation curve with a large enough effect in the signal ratio in the repeat runs, not every such curve was filed as active; the % refers to the signal ratio). The essentials: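 Agonist mode cell assay in GripTite HEK293T cells expressing an ER-beta fusion that drives beta-lactamase from an Upstream Activator Sequence; 16 hr compound exposure at 37C, then 2 h LiveBLAzer B/G FRET substrate at room temperature, fluorescence read-out.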

The target of test [20] is Androgen receptor (Homo sapiens) (UniProt P10275). Nature of the test: qHTS assay to identify small molecule antagonists of the androgen receptor (AR) signaling pathway using the MDA cell line in the presence of 0.5 nM R1881 (AID 1259243). Note: nearly all actives have a fitted effect of over 50% in size. Put shortly:
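Stably transfected MDA-kb2 cells express luciferase from an MMTV promoter bearing both AR and GR response elements. Compounds plus 0.5 nM R1881 (final) were incubated 16 hr at 37C without CO2, then luminescence measured.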

Sequence of Androgen receptor (Homo sapiens) (P10275 whole entry, looked up): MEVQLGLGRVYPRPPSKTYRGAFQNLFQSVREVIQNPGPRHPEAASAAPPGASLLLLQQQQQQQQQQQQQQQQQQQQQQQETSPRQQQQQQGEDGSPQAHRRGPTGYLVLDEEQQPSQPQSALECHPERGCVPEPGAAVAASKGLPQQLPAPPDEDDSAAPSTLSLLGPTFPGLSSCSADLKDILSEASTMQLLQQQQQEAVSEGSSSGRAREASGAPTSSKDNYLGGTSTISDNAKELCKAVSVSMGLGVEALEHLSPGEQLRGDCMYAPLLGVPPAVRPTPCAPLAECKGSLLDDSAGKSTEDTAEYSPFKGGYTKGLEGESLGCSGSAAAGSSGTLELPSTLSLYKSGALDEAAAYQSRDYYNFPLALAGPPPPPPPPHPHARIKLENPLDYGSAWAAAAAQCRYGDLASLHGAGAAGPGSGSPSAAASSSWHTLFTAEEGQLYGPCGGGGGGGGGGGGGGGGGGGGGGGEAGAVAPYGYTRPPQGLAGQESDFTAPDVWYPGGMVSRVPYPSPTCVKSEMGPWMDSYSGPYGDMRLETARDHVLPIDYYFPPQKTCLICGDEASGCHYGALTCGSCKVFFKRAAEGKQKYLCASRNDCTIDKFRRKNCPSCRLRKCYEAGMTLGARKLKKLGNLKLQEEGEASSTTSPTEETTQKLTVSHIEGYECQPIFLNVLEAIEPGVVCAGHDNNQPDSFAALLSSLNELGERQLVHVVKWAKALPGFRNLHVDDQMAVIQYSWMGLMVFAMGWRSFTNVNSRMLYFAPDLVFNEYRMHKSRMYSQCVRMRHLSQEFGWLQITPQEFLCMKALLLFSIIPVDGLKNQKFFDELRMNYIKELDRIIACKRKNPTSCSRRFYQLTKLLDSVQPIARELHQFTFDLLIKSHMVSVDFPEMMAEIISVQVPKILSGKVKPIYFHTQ
Sequence of Estrogen receptor (Homo sapiens) (P03372 whole entry, looked up): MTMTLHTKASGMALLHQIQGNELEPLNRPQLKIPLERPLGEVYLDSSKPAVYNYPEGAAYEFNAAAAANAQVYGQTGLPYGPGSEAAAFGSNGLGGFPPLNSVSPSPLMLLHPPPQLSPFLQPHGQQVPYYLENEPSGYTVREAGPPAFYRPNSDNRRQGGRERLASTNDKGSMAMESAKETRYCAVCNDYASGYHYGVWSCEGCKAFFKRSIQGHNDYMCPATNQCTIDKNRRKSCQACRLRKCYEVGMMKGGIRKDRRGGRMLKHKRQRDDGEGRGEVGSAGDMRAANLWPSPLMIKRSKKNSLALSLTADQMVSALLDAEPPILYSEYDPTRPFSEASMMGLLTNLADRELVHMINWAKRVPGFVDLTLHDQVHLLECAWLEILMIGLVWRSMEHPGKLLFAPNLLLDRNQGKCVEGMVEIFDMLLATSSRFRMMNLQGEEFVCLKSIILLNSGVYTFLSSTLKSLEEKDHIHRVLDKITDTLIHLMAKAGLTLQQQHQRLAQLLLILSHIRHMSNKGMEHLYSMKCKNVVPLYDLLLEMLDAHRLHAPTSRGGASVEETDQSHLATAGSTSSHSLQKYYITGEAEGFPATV
Sequence of Estrogen receptor beta (Homo sapiens) (Q92731 whole entry, looked up): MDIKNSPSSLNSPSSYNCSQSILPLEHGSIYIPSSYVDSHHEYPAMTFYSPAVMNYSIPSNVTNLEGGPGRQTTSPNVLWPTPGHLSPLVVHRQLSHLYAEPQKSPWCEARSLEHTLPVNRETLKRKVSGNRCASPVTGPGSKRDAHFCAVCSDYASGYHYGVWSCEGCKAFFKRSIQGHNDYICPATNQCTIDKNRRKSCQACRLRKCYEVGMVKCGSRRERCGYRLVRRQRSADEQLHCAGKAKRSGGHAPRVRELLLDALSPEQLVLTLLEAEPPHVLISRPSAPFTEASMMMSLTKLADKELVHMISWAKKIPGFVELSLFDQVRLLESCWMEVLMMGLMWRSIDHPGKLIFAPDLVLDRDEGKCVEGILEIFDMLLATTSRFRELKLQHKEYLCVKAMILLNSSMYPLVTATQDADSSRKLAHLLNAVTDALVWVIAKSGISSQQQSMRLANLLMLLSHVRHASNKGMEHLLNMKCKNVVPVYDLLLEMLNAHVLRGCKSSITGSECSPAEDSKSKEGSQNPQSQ
Sequence of Thyrotropin receptor (Homo sapiens) (P16473 whole entry, looked up): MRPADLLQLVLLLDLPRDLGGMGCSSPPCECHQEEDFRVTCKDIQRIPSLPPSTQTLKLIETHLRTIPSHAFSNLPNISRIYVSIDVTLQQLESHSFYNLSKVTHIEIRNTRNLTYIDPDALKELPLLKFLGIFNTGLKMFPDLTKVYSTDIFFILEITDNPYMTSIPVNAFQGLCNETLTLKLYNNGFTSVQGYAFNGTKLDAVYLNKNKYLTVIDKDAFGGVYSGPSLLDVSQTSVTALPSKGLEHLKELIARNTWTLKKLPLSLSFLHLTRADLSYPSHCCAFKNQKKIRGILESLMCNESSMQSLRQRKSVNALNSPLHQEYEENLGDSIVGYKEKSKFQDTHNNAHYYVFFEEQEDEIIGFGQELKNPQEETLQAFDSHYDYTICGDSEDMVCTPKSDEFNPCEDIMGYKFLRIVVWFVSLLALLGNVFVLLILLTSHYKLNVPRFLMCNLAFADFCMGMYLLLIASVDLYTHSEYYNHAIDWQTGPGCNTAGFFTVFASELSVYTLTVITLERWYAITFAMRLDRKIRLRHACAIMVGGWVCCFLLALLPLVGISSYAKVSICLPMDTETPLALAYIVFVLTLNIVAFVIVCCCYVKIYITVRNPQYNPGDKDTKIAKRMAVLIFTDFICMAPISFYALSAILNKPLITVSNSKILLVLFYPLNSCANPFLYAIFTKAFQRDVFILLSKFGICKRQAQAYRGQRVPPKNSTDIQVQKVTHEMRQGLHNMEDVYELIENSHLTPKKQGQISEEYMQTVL

As to `SCc1ccco1`, the Potency entry in test [1], in test [2], in [3], in [4], in [5] and in test [6] was “inactive” in each case. Also, the Potency result in test [7], in test [9], in [10], in test [11], in [12] and in [13] was “inactive” in each case. For the same compound, the Potency result in test [15] was “inactive”. Also, the Potency in test [8] was 61.1 µM (active). Also, the call in test [14] was inactive.

`CS(=O)(=O)c1ccc(C(=O)C2C(=O)CCCC2=O)c([N+](=O)[O-])c1`: the Potency result in test [16], in test [2], in test [17], in [3], in test [4] and in test [5] was “inactive” throughout. Moreover, the Potency result in test [7], in [18], in test [9], in test [13] and in test [15] was “inactive” throughout. Moreover, the outcome in test [14] was inactive.

In the case of `Fc1cccc(Cl)c1CCl`, the Potency result in test [16], in test [2], in test [3], in test [4], in [5] and in test [6] was “inactive” each time. For the same compound, the Potency entry in test [7], in test [8], in test [19], in [18], in test [9] and in test [10] was “inactive” each time. Moreover, the Potency entry in [12], in [13] and in [15] was “inactive” throughout. Also, the call in [14] was inactive.

Regarding `O=c1[nH]c2ccccc2n1C1CCN(CCCC(c2ccc(F)cc2)c2ccc(F)cc2)CC1`, the Potency in test [16] was 54.5 µM (active) and inactive; in test [2], 48.6 µM (active); in [5], 27.3 µM (active); in test [18], 17.2 µM (active); in test [9], 24.3 µM (active); in [10], 27.3 µM (active) and 21.1 µM (active). The Potency in test [12] was 30.6 µM (active) and 29.8 µM (active). Also, the Potency result in [3], in test [4], in [6], in test [7], in test [19] and in test [13] was “inactive” in each case. In addition, the compound was classed as inactive in [14].

Consider `CN(CCCC(=O)c1cccnc1)N=O`, for which the Potency result in [16], in test [20], in test [2], in [3], in test [4] and in [5] was “inactive” in each case. Besides, the Potency entry in [6], in test [7], in test [8], in [9], in test [10] and in test [11] was “inactive” in each case. Besides, the Potency entry in test [12], in [13] and in test [15] was “inactive” throughout. Moreover, in test [14], the compound was called inactive.

With `Oc1ccc(C2(c3ccc(O)cc3)c3ccccc3-c3ccccc32)cc1`, the Potency entry in test [16], in test [3], in test [4], in test [7], in [13] and in [15] was “inactive” in each case. The Potency in [2] was 1.72 µM (active); in test [5], 54.5 µM (active); in [6], 27.3 µM (active); in test [8] it was 27.3 µM (active); in test [9], 34.4 µM (active); in [10], 48.6 µM (active). Besides, the Potency in test [12] is 61.1 µM (active). The outcome in test [14] was inactive.

As to `CC(O)C#N` (centres undefined), the Potency entry in test [16], in [20], in [2], in test [3], in [4] and in test [5] was “inactive” each time. Besides, the Potency result in test [6], in test [7], in test [8], in test [19], in [18] and in [9] was “inactive” throughout. The Potency entry in test [10], in test [11], in test [12] and in [13] was “inactive” each time. Moreover, the result in test [14] was inactive.

(Values after PubChem BioAssay (Tox21).)
